Fh CTSL1 inh – cathepsin L1 inhibition, PFM18AAP counter-screen; recombinant F. hepatica cathepsin L1, Z-Leu-Arg-MCA fluorescence; inhibition, % at 5.96 µM; hit rate 0.49% among 300,000; AID 1906;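 active = inhibition above the mean of all tested compounds plus 3 SD, set per screening campaign, cut at about 17% in these data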;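 note: 0% = plate median of test compound wells and 100% = 1 µM Z-Phe-Ala-diazomethylketone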
M18AAP inhibitor – PfM18AAP enzyme inhibition. recombinant PfM18AAP, H-Glu-NHMec fluorogenic cleavage. inhibition, % at 7.35 µM. hit rate 1.2% among 290,000;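 active = inhibition above the campaign mean inhibition over all tested compounds plus 3 SD, cut at about 28% in these data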;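 note: 0% = plate median of test compound wells and 100% = 2 mM ZnCl2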
Calb FLC – affects C. albicans growth with fluconazole; C. albicans CaCi-2 (fluconazole-resistant clinical isolate) + fluconazole, Alamar Blue growth, 48 h; growth inhibition, % (no concentration beside the values); hit rate 0.57% among 300,000; AID 1979;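 active = growth inhibition above about 58% in most replicates, limit read from the data, passing the limit was not always enough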;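 note: all wells also contain fluconazole at 8 µg/ml as a sub-toxic cotreatment; 0% = median of DMSO wells and 100% = median of geldanamycin control wells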
Rin1-Abl PPI inh – human Rin1-Abl interaction inhibition. hit rate 0.4% among 360,000. P00519+Q13671. inhibition, % at 7.35 µM. TR-FRET Rin1/Abl binding, biochemical; in the data active = inhibition above about 5%, passing the limit was not always enough
* hit, by the source's call. In the library only some 2.1% were active in any assay of this set; here they are far more common.

How did CCOC(=O)C1CCCN(c2cc(C)nc3cc(-c4ccc(F)cc4)nn23)C1 (centres undefined) do in these assays?
Fh CTSL1 inh: 4; M18AAP inhibitor: -6; Calb FLC: 104*; Rin1-Abl PPI inh: 3

Results for CC(C)CSc1nnc2c(n1)[nH]c1ccccc12 ?
Fh CTSL1 inh: 0; M18AAP inhibitor: -7; Calb FLC: -9; Rin1-Abl PPI inh: -4

How did CC(C)(C)NC(=O)CSc1nnc(-c2ccccc2)c(-c2ccccc2)n1 do in these assays?
Fh CTSL1 inh: 3; M18AAP inhibitor: -5; Calb FLC: 3; Rin1-Abl PPI inh: 1

Results for C[C@@H]1CN([C@H](C)CO)C(=O)Cc2cc(NC(=O)Cn3cnnn3)ccc2O[C@@H]1CN(C)Cc1ccc(Cl)c(Cl)c1 ?
Rin1-Abl PPI inh: 0

Results for N/C(=N\OS(=O)(=O)c1ccc2ccccc2c1)c1ccncc1 ?
Fh CTSL1 inh: 43*; M18AAP inhibitor: -2; Calb FLC: 3; Rin1-Abl PPI inh: 2

How did N#CCc1c(C#N)c(N)nc(Nc2ccccc2)c1C#N do in these assays?
Fh CTSL1 inh: 1; M18AAP inhibitor: -12; Calb FLC: -5; Rin1-Abl PPI inh: -2

Results for N#Cc1c(NC(=O)c2ccc(Br)o2)n(-c2ccccc2)c2nc3ccccc3nc12 ?
Fh CTSL1 inh: 11; M18AAP inhibitor: 12; Calb FLC: 11; Rin1-Abl PPI inh: 7.7*

Results for CCOC(=O)C1CCN(C(=O)c2ccc3c(=O)n4nc(Nc5ccccc5OC)sc4nc3c2)CC1 ?
Rin1-Abl PPI inh: -5

Results for COc1cc(C2C(C(=O)c3cc4ccccc4o3)=C(O)C(=O)N2c2cc(C)on2)cc(OC)c1OC (centres undefined) ?
Fh CTSL1 inh: 0; M18AAP inhibitor: 20; Calb FLC: 4; Rin1-Abl PPI inh: -4

Results for NNC(=S)Nc1cccc(Cl)c1 ?
Fh CTSL1 inh: -4; M18AAP inhibitor: 19; Calb FLC: 92*; Rin1-Abl PPI inh: 1

Results for Cc1cc(N2C(=O)C(O)=C(C(=O)c3cccs3)C2c2cccc(O)c2)no1 (centres undefined) ?
Fh CTSL1 inh: -1; M18AAP inhibitor: 25; Calb FLC: 3; Rin1-Abl PPI inh: -3

What do the screens show for `Cc1ccc(F)cc1NC(=O)N1CCNC(=O)C1CC(=O)Nc1cc(Cl)ccc1Cl` (centres undefined)?
Fh CTSL1 inh: 1; M18AAP inhibitor: 2; Calb FLC: -4; Rin1-Abl PPI inh: -1

How did Cc1ccccc1NC1=C/C(=N\S(=O)(=O)c2ccc(C(=O)O)cc2)c2ccccc2C1=O do in these assays?
Fh CTSL1 inh: 104*; M18AAP inhibitor: -2; Calb FLC: 32; Rin1-Abl PPI inh: -2

How did Cc1cc2oc3ccc(NCCCn4ccnc4)cc3c(=O)c2cc1C do in these assays?
Fh CTSL1 inh: 1; Calb FLC: 86*; Rin1-Abl PPI inh: -5

Results for O=C(CSc1nnnn1-c1ccccc1)CSc1nnnn1-c1ccccc1 ?
Fh CTSL1 inh: 22*; M18AAP inhibitor: 6; Calb FLC: 39; Rin1-Abl PPI inh: -2

How did COc1ccccc1N=Cc1nc(-c2ccccc2)oc1OC(C)=O do in these assays?
Fh CTSL1 inh: 17*; M18AAP inhibitor: -3; Calb FLC: 2; Rin1-Abl PPI inh: 3

How did O=C(CSC(=S)N1CCOCC1)Nc1nccs1 do in these assays?
Fh CTSL1 inh: 2; M18AAP inhibitor: 0; Calb FLC: 0; Rin1-Abl PPI inh: 2

How did Cc1ccc(C(=O)NCc2ccco2)cc1S(=O)(=O)Nc1cccc(Cl)c1 do in these assays?
Fh CTSL1 inh: -1; M18AAP inhibitor: -7; Calb FLC: 113*; Rin1-Abl PPI inh: -3

Results for O=C(NCc1n[nH]c(=S)n1-c1ccc(F)cc1)c1ccc(S(=O)(=O)N2CCOCC2)cc1 ?
Fh CTSL1 inh: -1; M18AAP inhibitor: 28*; Calb FLC: 43; Rin1-Abl PPI inh: 6

What do the screens show for `COc1ccc(-n2c(=O)c3c4c(sc3n3c(=S)[nH]nc23)CCCC4)cc1`?
Fh CTSL1 inh: 1; M18AAP inhibitor: -4; Calb FLC: 93*; Rin1-Abl PPI inh: -5

What do the screens show for `C=C(C)CSc1[nH]c(=O)cc(C)c1C#N`?
Fh CTSL1 inh: -3; M18AAP inhibitor: 5; Calb FLC: 86*; Rin1-Abl PPI inh: 5

Results for Oc1ccc(N2CCN(C(=S)NCCc3ccccc3)CC2)cc1 ?
Fh CTSL1 inh: 3; M18AAP inhibitor: 19; Calb FLC: 106*; Rin1-Abl PPI inh: 0

How did CCOC(=O)c1c(C)[nH]c(C(=O)COC(=O)CNC(=O)C2CCCCC2)c1C do in these assays?
Fh CTSL1 inh: 27*; M18AAP inhibitor: 9; Calb FLC: -5; Rin1-Abl PPI inh: -2

What do the screens show for `CS(=O)(=O)c1cccc(-c2nnc(NC(=O)CCS(=O)(=O)c3ccccc3)o2)c1`?
Fh CTSL1 inh: 2; Calb FLC: -3; Rin1-Abl PPI inh: -1

How did CCOC(=O)c1c(NC(=S)Nc2cccc(C)c2)sc2c1CC(C)(C)SC2 do in these assays?
Fh CTSL1 inh: -3; M18AAP inhibitor: 2; Calb FLC: -9; Rin1-Abl PPI inh: -1

Screens deposited in PubChem BioAssay by several laboratories.
